Only some compounds are listed: those with a hit (about 2.7% of all), similar ones and a draw of the others.
CF NFkB block – inhibitors of PAF-induced NF-kB signaling, primary screen, cell-based, GFP fluorescence, uHTS; inhibition, % at 5 µM; 0.86% of 360,000 active; KKLEB NF-kB-GFP reporter, GFP fluorescence overnight;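 active = at least 50% inhibition at 5 µM, scaled per plate between neutral and stimulator controls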;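 also: PAF is a Pseudomonas aeruginosa culture filtrate used as stimulus; plate controls were PAF-stimulated DMSO wells for no effect and unstimulated DMSO wells for full effect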
KKLEB tox – cytotoxicity in KKLEB CF airway cells, primary screen, cytotoxicity control for CF NF-kB inhibitor project, cell-based, uHTS, fluorescence assay plates; activity change (cytotoxicity), % at 5 µM; KKLEB CF airway cells viability, ATPlite luminescence, overnight; hits give low values; cells stimulated with P. aeruginosa culture filtrate; 0.36% of 360,000 active;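 active = corrected activity change at or below -50% at 5 µM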
Shn3 inh set2 – reduction of Shn3 3'UTR firefly luciferase signal, primary screen, Schnurri-3 inhibitor project, cell-based, Clone20 osteoblasts, set 2; Clone20 osteoblast Shn3 3'UTR firefly luciferase, 24 h; inhibition, % at 12.5 µM; 0.52% of 360,000 active; AID 588674, 2011;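 active = mean inhibition of at least 75% with every replicate also reaching 75%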;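 also: 0% = median of neutral control wells and 100% = pilot-screen positive control compound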
HIF-2a block – HIF-2a reporter inhibitors, primary screen, luminescence, 786-0 RCC cells. 786-0 RCC cells HIF-2a reporter, luciferase luminescence, overnight. inhibition, % at 18.8 µM. 0.72% of 360,000 active;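 active = inhibition of the luminescence signal of 40% or more relative to plate controls, in a single-dose primary screen at 18.75 µM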
TRPM1 prom inh – inhibitors of MITF-dependent TRPM1 promoter reporter, primary screen, cell-based, SK-MEL-5, single point, luciferase. SK-MEL-5 TRPM1 promoter luciferase, 24 h. inhibition, % at 12.5 µM. 0.83% of 330,000 active. AID 488899, 2010;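 active = mean inhibition across replicates of 60% or more, whatever share of single replicates reaches that level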
Peg3 prom inh-1 – Peg3 promoter-driven luciferase inhibitors, primary screen, cell-based, HeLa, luciferase luminescence; HeLa PEG-Prom luciferase reporter, overnight; inhibition, % at 20 µM; 1.7% of 360,000 active; AID 588405, 2011;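 active = inhibition of at least 50% at 20 µM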
Peg3 prom inh-2 – Peg3 promoter reporter inhibitors, retest, confirmation, cell-based, HeLa, luciferase reporter, single concentration; 84% of 1,300 active; HeLa PEG-Prom luciferase reporter, luminescence, overnight; shares compounds with Peg3 prom inh-1; AID 602417, 2012; inhibition, % at 20 µM;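 active = at 20 µM dose, 40% or more inhibition averaged across four replicates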
CF NFkB conf – inhibitors of PAF-induced NF-kB signaling, retest, confirmation, cell-based, GFP fluorescence, single concentration. shares compounds with CF NFkB block. KKLEB CF airway cells, overnight. inhibition, % at 5 µM. 64% of 1,300 active. AID 602472, 2012; in the data active = inhibition above about 40%;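 also: stimulus PAF is a Pseudomonas aeruginosa filtrate and not platelet activating factor; plate controls were DMSO wells with stimulus for no effect and unstimulated DMSO wells for full effect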
Mdm2 MdmX conf – retested Mdm2-MdmX interaction blockers, confirmation, cell-based, luminescence, single concentration, set 2; shares compounds with HIF-2a block; 99% of 740 active; SaOS-2 split-luciferase Mdm2/MdmX complementation; inhibition, % at 8 µM; AID 504601, 2011;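 active = mean inhibition of the luminescence signal across two replicates at or above 26 percent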
HIF-2a conf – HIF-2a reporter inhibitor retest, confirmation, luminescence, 786-0 RCC cells; shares compounds with HIF-2a block; HIF-2a luciferase reporter luminescence, overnight; inhibition, % at 18.8 µM; 56% of 1,800 active; AID 651580, 2012;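 active = mean inhibition across four replicates of at least 40 percent at the single tested concentration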
HIF-1a cs – HIF-1a luciferase reporter signal reduction – MiaPaCa-2 cells, single concentration, counter-screen for HIF-2a inhibitor project, confirmation; shares compounds with HIF-2a block; MiaPaCa-2 HIF-1a luciferase reporter, desferoxamine, overnight; inhibition, % at 18.8 µM; 72% of 1,800 active; AID 651589, 2012;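 active = mean inhibition of the reporter signal across four replicates at the single tested dose of 50% or more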
* = called active by the depositor.

CC(C)n1c(SCC(=O)NCc2ccco2)nnc1C1CC1 was read as CF NFkB block -3.4, KKLEB tox -1.6, Shn3 inh set2 -15.0, HIF-2a block 0.2, TRPM1 prom inh 9.4 and Peg3 prom inh-1 20.7.
`COc1cccc(-c2sc3ccccc3c2-c2ccc(OCCN(C)C)cc2)c1` gave CF NFkB block 49.0, KKLEB tox -38.8, Shn3 inh set2 13.0, HIF-2a block 78.8*, TRPM1 prom inh 18.3, Peg3 prom inh-1 94.5*, Peg3 prom inh-2 98.6*, HIF-2a conf 18.6 and HIF-1a cs 106.7*.
`Cc1ccc(NC(=O)c2cc3c(CO)cnc(C)c3oc2=Nc2cccc(C(N)=O)c2)cc1` gave CF NFkB block 10.9, KKLEB tox -5.7, Shn3 inh set2 -11.3, HIF-2a block 11.8, TRPM1 prom inh -3.8 and Peg3 prom inh-1 -3.1.
Screening CCC1(c2ccccc2)C(=O)N(C(=O)OC(C)(C)C)N1C(=O)OC(C)(C)C (centres undefined) returned CF NFkB block -16.9, KKLEB tox 1.8, Shn3 inh set2 -7.8, HIF-2a block 5.0, TRPM1 prom inh 14.7 and Peg3 prom inh-1 31.4.
Screening c1ccc(-c2c[n+]3c(n2-c2ccccc2)CCC3)cc1 returned CF NFkB block 0.6, KKLEB tox -0.4, Shn3 inh set2 52.8, HIF-2a block 7.4, TRPM1 prom inh 16.8 and Peg3 prom inh-1 8.1.
For CCc1nc2ccc(C(=O)NCC3CCCCC3)cn2c1N(C)C(=O)c1cccc(OC)c1 the results were CF NFkB block -22.3, KKLEB tox -9.0, Shn3 inh set2 -9.2, HIF-2a block 8.8 and Peg3 prom inh-1 22.1.
`O=C(Nc1ccccn1)c1cc2ccccc2o1` gave CF NFkB block -3.4, KKLEB tox -29.4, Shn3 inh set2 -22.1, HIF-2a block 44.9*, TRPM1 prom inh 62.3*, Peg3 prom inh-1 51.4*, Peg3 prom inh-2 45.0*, HIF-2a conf 70.5* and HIF-1a cs 60.7*.
For O=C(OCC(F)(F)F)c1cccc(COc2ccc3ccccc3c2)c1 the results were CF NFkB block -0.5, KKLEB tox -2.7, Shn3 inh set2 79.7, HIF-2a block 83.1*, TRPM1 prom inh 91.2*, Peg3 prom inh-1 72.9*, Peg3 prom inh-2 77.4*, HIF-2a conf 90.4* and HIF-1a cs -52.5.
COc1cc(OC)c2c(-c3cccc(-c4ccc(NC(C)=O)cc4)c3)cc(=O)oc2c1 was read as CF NFkB block 42.3, KKLEB tox -6.7, Shn3 inh set2 -7.9, HIF-2a block -40.2, TRPM1 prom inh 19.6 and Peg3 prom inh-1 -112.0.
`O=C(CN1C(=O)c2ccccc2S1(=O)=O)c1ccc2c(c1)OCCCO2` gave CF NFkB block -13.9, KKLEB tox 0.2, Shn3 inh set2 93.6*, HIF-2a block 93.4*, TRPM1 prom inh 82.4*, Peg3 prom inh-1 99.3*, Peg3 prom inh-2 94.6*, Mdm2 MdmX conf 96.5*, HIF-2a conf 98.7* and HIF-1a cs 104.0*.
Screening Cc1ccc2[nH]c(CNC(=O)c3ccccc3F)cc2c1 returned CF NFkB block 12.1, KKLEB tox -10.0, Shn3 inh set2 -12.0, HIF-2a block -93.9, TRPM1 prom inh -0.7 and Peg3 prom inh-1 -146.7.
`O=C(CN1C(=O)c2ccccc2S1(=O)=O)c1ccc2c(c1)OCCO2` gave CF NFkB block 5.6, KKLEB tox -4.1, HIF-2a block 90.2*, TRPM1 prom inh 88.0*, Peg3 prom inh-1 108.5*, Peg3 prom inh-2 95.6*, Mdm2 MdmX conf 100.5*, HIF-2a conf 98.4* and HIF-1a cs 103.6*.
O=[N+]([O-])c1ccc(-c2nc(C(Cl)Cl)c3ccccc3n2)cc1 was read as CF NFkB block 32.7, KKLEB tox -45.9, Shn3 inh set2 67.4, HIF-2a block -28.8, TRPM1 prom inh 66.2*, Peg3 prom inh-1 63.7*, Peg3 prom inh-2 33.9 and Mdm2 MdmX conf 102.2*.
`Cc1ccc2nc(NC(=O)c3ccco3)sc2c1` gave CF NFkB block -13.1, KKLEB tox -23.1, Shn3 inh set2 48.3, HIF-2a block 47.9*, TRPM1 prom inh 57.0, Peg3 prom inh-1 68.9*, Peg3 prom inh-2 30.6, HIF-2a conf 71.0* and HIF-1a cs 67.8*.
CCC1=C(CC2NCCc3ccccc32)CC2c3cc(OC)c(OC)cc3CCN2C1 (centres undefined) was read as CF NFkB block 63.3*, KKLEB tox -11.5, Shn3 inh set2 74.5, HIF-2a block 41.0*, TRPM1 prom inh 69.5*, Peg3 prom inh-1 61.5*, Peg3 prom inh-2 79.5*, CF NFkB conf 72.3*, HIF-2a conf 38.7 and HIF-1a cs 104.0*.
Screening Cc1cnc(NC(=O)C2CC(=O)N(c3cccc(Cl)c3)C2)s1 (centres undefined) returned CF NFkB block 78.1*, KKLEB tox 15.7, Shn3 inh set2 -241.9, HIF-2a block -197.2, TRPM1 prom inh -19.1, Peg3 prom inh-1 106.5*, Peg3 prom inh-2 94.3* and CF NFkB conf 85.6*.
`COc1ccc(-c2oc3ccc(-c4cc(OC)c(OC)c(OC)c4)cc3c2C#Cc2ccccn2)cc1` gave CF NFkB block 72.1*, KKLEB tox 3.5, Shn3 inh set2 16.1, HIF-2a block 7.5, TRPM1 prom inh 6.3, Peg3 prom inh-1 54.0*, Peg3 prom inh-2 51.4* and CF NFkB conf 28.1.
